Bioassay records from PubChem.
CASP6 VEID inh – human caspase-6 inhibitors, primary screen, biochemical, VEID-R110 fluorescence, single point, set 2; P55212; purified caspase-6, Z-VEID-R110 cleavage fluorescence; inhibition, % at 12.5 µM; hit rate 0.53% among 350,000;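 active = mean inhibition across replicates at least about 35%, with every replicate also reaching that limit, limit read from the data; inconclusive = only one of the two criteria met; inactive = neither criterion met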;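 also: 0% = median of neutral control wells and 100% = no fluorescence left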
RAD54 inh – inhibitors of human RAD54 branch migration, primary screen, biochemical, fluorescence, single point. DNA repair and recombination protein RAD54-like (Homo sapiens), Q92698. RAD54 Holliday junction branch migration, FAM/BHQ fluorescence. inhibition, % at 10.4 µM. hit rate 0.14% among 360,000;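 active = mean normalized replicate activity at least 40 and at least half of replicates scoring 40 or more; inconclusive = only one of the two criteria met; inactive = mean below 40 and under half of replicates reaching 40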;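 also: 0% = median of neutral control wells and 100% = median of positive control wells; inhibitors cause a drop in the FAM fluorescence signal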
Target sequence (Q92698 whole entry, looked up): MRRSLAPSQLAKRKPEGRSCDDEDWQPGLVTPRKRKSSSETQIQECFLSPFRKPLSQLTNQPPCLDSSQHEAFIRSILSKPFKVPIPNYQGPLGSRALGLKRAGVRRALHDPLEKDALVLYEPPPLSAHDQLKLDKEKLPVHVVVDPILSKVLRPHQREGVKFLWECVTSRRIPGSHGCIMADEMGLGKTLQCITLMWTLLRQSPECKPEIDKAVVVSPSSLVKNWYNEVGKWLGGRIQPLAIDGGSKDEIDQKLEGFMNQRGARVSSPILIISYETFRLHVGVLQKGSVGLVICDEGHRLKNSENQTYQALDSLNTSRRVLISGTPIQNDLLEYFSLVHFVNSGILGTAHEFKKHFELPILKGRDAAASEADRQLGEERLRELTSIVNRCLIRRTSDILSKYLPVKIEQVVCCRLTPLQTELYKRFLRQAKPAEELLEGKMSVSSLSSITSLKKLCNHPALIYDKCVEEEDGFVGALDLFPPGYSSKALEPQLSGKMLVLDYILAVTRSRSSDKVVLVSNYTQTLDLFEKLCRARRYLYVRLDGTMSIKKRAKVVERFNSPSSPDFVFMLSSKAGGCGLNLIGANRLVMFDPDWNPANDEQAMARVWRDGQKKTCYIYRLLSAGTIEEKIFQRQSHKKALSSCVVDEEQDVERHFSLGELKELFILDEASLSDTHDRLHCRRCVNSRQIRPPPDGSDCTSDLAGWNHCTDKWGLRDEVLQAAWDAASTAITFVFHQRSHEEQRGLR
RAD52 inh – RAD52 DNA annealing inhibitors, primary screen, biochemical, FRET, single point, set 2 | DNA repair protein RAD52 homolog (Homo sapiens), P43351 | recombinant RAD52 DNA annealing, FRET fluorescence | inhibition, % at 18.7 µM | hit rate 0.46% among 360,000 | AID 651710, 2012;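 active = every replicate showing at least 50% inhibition; inconclusive = mean inhibition at least 50% but not in every replicate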
Glyco luc inh – increase of ERlucT glycosylation luciferase signal, primary screen, N-linked glycosylation inhibitor project, D54 ERlucT cells, luminescence, set 2 | D54 ERlucT glycosylation luciferase reporter, 24 h; percent of 100 nM tunicamycin response | reporter increase, % at 12.5 µM | hit rate 0.23% among 360,000;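 active = mean luciferase reporter signal, scaled so untreated is 0 and the glycosylation-blocking control 100, at or above a set limit in every replicate; inconclusive = mean reaches the limit but not every replicate does; inactive = mean below the limit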;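 also: luciferase carries N-glycosylation sites so blocking glycosylation raises the light; 0% = median of neutral control wells and 100% = median of 100 nM tunicamycin wells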
AF4-AF9 inh – inhibitors of AF4 peptide binding to AF9, primary screen, biochemical, AlphaScreen, biotin-AF4 peptide, FLAG-AF9, single point; hit rate 0.47% among 350,000; inhibition, % at 10 µM;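 active = every replicate reaching a set inhibition limit, whatever the replicate mean, cut at about 25% in these data; inconclusive = mean inhibition reaches that limit but some replicates miss it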;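 also: 0% = plate neutral control median and 100% = total signal loss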
Rad54 DNA ctr – DNA binding of candidate compounds, dose response, artefact control for RAD54 inhibitor project, biochemical, fluorescence polarization, cherry-pick. shares compounds with RAD54 inh. hit rate 8% among 460. AID 651673, 2012. AC50, µM (doses to about 35 µM), without a hit: top-dose activity change, negative = DNA binding. Acridine orange-DNA displacement, 20 min;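 active = signal drop giving an AC50 within twice the top valid tested concentration of each sample, actives reach about 35 µM in these data; inactive = activity opposite to expected, plus the rest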;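 also: polarization loss reports compound binding to salmon sperm DNA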
* hit, by the source's call; i = inactive; u = inconclusive; x = not tested or not shown. Rows were chosen to be rich in hits. Some 1.2% of all compounds tested hit in one or more screens of this group.

SMILES | CASP6 VEID inh | RAD54 inh | RAD52 inh | Glyco luc inh | AF4-AF9 inh | Rad54 DNA ctr
O=C(O)COc1ccccc1/C=N/NC(=O)CSc1nnc(SCc2ccc(Cl)cc2)s1 | 23 | x | -17 | 1 | -5 | x
O=C1CN(S(=O)(=O)Cc2ccccc2)C[C@@H]2[C@@H](c3ccc(C#CCC4CCCC4)cc3)[C@@H](CO)N12 | 1 | x | -6 | x | 3 | x
C[C@@H]1CCCCO[C@@H](CN(C)Cc2ccc(C(F)(F)F)cc2)[C@@H](C)CN([C@@H](C)CO)C(=O)c2cc(NC(=O)C3CCCCC3)ccc2O1 | x | 0 | x | x | x | x
O=C(C1CCCC1)N1C[C@H]2[C@@H](c3ccccc31)[C@H](CO)N2C(=O)Nc1cccc(F)c1 | -2 | -6 | -6 | x | 0 | x
O=C(C[C@@H]1CC[C@H]2[C@@H](COC[C@@H](O)CN2S(=O)(=O)c2ccccc2)O1)Nc1ccc(-c2ccccc2)cc1 | 2 | -3 | 0 | x | -3 | x
COc1cc2nc(NCCCN3CCN(C)CC3)n3nc(-c4ccccc4)nc3c2cc1OC | x | 102* | x | 5 | x | 4%
CCCCN(C)CCNC(=O)c1cc2c(-c3cccc(OC)c3)nn(C)c2s1 | -10 | 72* | 65* | -1 | 4 | -16%
Cc1ccccc1/C=C\c1nc2ccccc2c(=O)n1Cc1ccccc1 | x | x | x | -1 | x | x
CN1CCN(c2ncnc3c2[nH]c2ccc(F)cc23)CC1 | x | 76* | x | 0 | x | -3%
Cc1ccc(S(=O)(=O)Nc2cccc3c2O[C@H](CN(C)S(=O)(=O)c2ccccc2)[C@@H](C)CN([C@@H](C)CO)C3=O)cc1 | 1 | -7 | -4 | x | -1 | x
CCOC(=O)c1ccc(Nc2nc(N)c3cc(OC)c(OC)cc3n2)cc1 | x | u | x | -11 | x | x
C[C@H]1CN([C@@H](C)CO)C(=O)Cc2cc(NS(=O)(=O)c3ccccc3)ccc2O[C@H]1CN(C)Cc1ccccc1 | 3 | 0 | -8 | x | 1 | x
CC(CCCN1CCCC1)Nc1ccnc2cc(Cl)ccc12 (centres undefined) | -34 | 55* | 51* | -5 | 14 | -15%
COc1ccc(S(=O)(=O)N(C)C[C@@H]2Oc3ccc(NC(=O)Cn4cnnn4)cc3C(=O)N([C@H](C)CO)C[C@H]2C)cc1 | 3 | 8 | -7 | x | -1 | x
CN(C)S(=O)(=O)c1ccc(N2CCCC2)c(C(=O)Nc2nc3c(ccc4ccccc43)s2)c1 | x | -4 | x | -3 | x | x
C[C@H](CO)N1C[C@H](C)[C@@H](CN(C)C)Oc2ccc(NC(=O)Nc3ccc(C(F)(F)F)cc3)cc2CC1=O | 3 | 20 | -5 | x | 9 | x
COc1cccc(C2=NOC(C(=O)NCc3ccccc3)C2)c1 (centres undefined) | x | -1 | x | u | x | x
CCCCCCCCCc1conc1C(=O)CP(=O)(OC)OC | 1 | x | 7 | x | 2 | x
CN(C)CCSc1nc(N)c2c3c(sc2n1)CN(C)CC3 | x | 75* | x | -4 | x | -13%
CO[C@@H]1CN(C)C(=O)c2cc(NC(=O)C3CC3)ccc2OC[C@@H](C)N(Cc2cc(F)ccc2F)C[C@H]1C | -2 | 2 | 8 | x | 0 | x
CN(C)C(=O)[C@@H]1[C@@H](CO)[C@@H]2Cn3c(ccc(C4=CCCCC4)c3=O)[C@H]1N2Cc1ccncc1 | -1 | 11 | -15 | x | 1 | x
CC(C)NC(=O)Nc1ccc2c(c1)C(=O)N([C@@H](C)CO)C[C@@H](C)[C@H](CN(C)Cc1ccc3c(c1)OCO3)OCCCC[C@H](C)O2 | x | 3 | x | x | x | x
O=C(Nc1ccc(C2=NCCN2)cc1)c1ccc(C(=O)Nc2ccc(C3=NCCN3)cc2)c(Cl)c1 | -117 | u | 73* | 1 | 21 | -6%
[C-]#[N+][C@H](O[C@@H]1O[C@H](CO)[C@@H](O)[C@H](O)[C@H]1O)c1ccccc1 | 0 | 0 | -6 | -1 | -2 | x
CCN(CC)CCOc1c(Br)ccc2c1sc1nc3n(c(=O)c12)CCC3 | x | 86* | x | 67* | x | -8%
SMILES | CASP6 VEID inh | RAD54 inh | RAD52 inh | Glyco luc inh | AF4-AF9 inh | Rad54 DNA ctr
CCN(CC)S(=O)(=O)c1ccc(Cl)c(C(=O)Nc2nnc(C)s2)c1 | x | u | x | 0 | x | -8%
C[C@@H]1CN([C@H](C)CO)C(=O)c2cc(-c3ccc(F)cc3)cnc2O[C@@H]1CN(C)Cc1cncnc1 | -1 | -6 | 13 | x | -9 | x
O=C(NCC[C@H]1CC[C@@H](NC(=O)C2CCCCC2)[C@@H](CO)O1)Nc1ccc(Cl)cc1 | 1 | -3 | -3 | x | 4 | x
COc1ccccc1CN1[C@@H](CO)[C@@H]2c3ccccc3N(C(=O)C3CCCCC3)C[C@@H]21 | 0 | -7 | -1 | x | 4 | x
Cc1cc(O)c2c(c1)C(=O)c1cccc(O)c1C2=O | 4 | x | -26 | x | 5 | x
CN1C(=O)c2cc(NC(=O)c3ccccc3Cl)ccc2OC[C@H]2O[C@@H](CC(=O)O)CC[C@@H]21 | -1 | -12 | -2 | x | -5 | x
Cc1c(C(=O)N2CCCC2)oc2ccc(Br)cc12 | 39* | 0 | -11 | -1 | -4 | x
Cc1noc(C)c1S(=O)(=O)Nc1ccc2c(c1)C(=O)N([C@@H](C)CO)C[C@@H](C)[C@@H](CN(C)C(=O)Nc1ccc(C(F)(F)F)cc1)O2 | 0 | 0 | -6 | x | -1 | x
COC(=O)c1sccc1NC(=O)C1CC(C)=C(C)CC1C(=O)O (centres undefined) | -1 | x | -14 | -1 | 30* | x
N#Cc1cccc(-c2ccc(C3[C@H]4CNC[C@@H]3N4S(=O)(=O)c3ccc(F)cc3)cc2)c1 (some centres undefined) | 0 | x | 28 | x | -2 | x
CO[C@H]1CC[C@H]2CCOc3ccc(C#N)cc3C(=O)N(C)C[C@@H](OC)[C@H](C)C(=O)N(C)C[C@H]1O2 | 6 | 1 | -18 | x | 3 | x
CCN(CC)CCCNc1nc2cc(OC)c(OC)cc2c2nc(-c3ccccc3)nn12 | x | 106* | x | 41* | x | 0%
COc1ccccc1Nc1nc(NCC2CCCO2)c2ccccc2n1 (centres undefined) | 5 | 67* | -2 | -3 | 6 | -10%
COC(=O)c1c(NC(=O)c2ccc([N+](=O)[O-])o2)sc2c1CCN(C(C)C)C2 | -1 | 68* | -12 | 5 | -7 | 9%
Cc1ccccc1-c1nc(CS(=O)(=O)CC(=O)NCCN2CCCC2)c(C)o1 | 36* | -3 | 5 | -5 | 7 | x
O=C(O)CSc1c2c(nc3cc(C(=O)Nc4cccc(C(F)(F)F)c4)ccc13)CCC2 | 79* | -17 | -28 | 4 | -4 | x
COc1ccccc1-c1c(C)nn2c(N3CCCCCC3)cc(C)nc12 | 1 | 6 | 12 | -8 | 6 | x
CO[C@@H]1CN(C)C(=O)c2cc(NC(=O)Nc3ccccc3Cl)ccc2OC[C@@H](C)N(S(C)(=O)=O)C[C@H]1C | x | 6 | x | x | x | x
